Reference: the supplement of paper PMC6555819

The sequences below were run on VDR:RXRa (NR concentration 270 nM, RXRa partner concentration 90 nM) (assay: PBM binding z-score (relative to random genomic background probes); higher = stronger binding; sequences stand for … in GC…GCGATTGACAGCGTAGAATGAAGG).
Experimental: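 Protein-binding microarray (Agilent 4x180K custom design, double-stranded 60-nt probes: 5' GC cap, 34-nt variable region, 24-nt constant primer region; full probe sequence given). Purified or IVT nuclear receptor:RXRα heterodimers (3:1 NR:RXRα, mostly 270:90 nM) or homodimers were incubated for 1 h in PBS with 2% milk and no ligand, then detected with Alexa488 antibodies. Fluorescence from o1-orientation probes (~5 replicates averaged) was converted to z-scores against 500 random hg19 background probes. Variable regions are seed direct-repeat (DR0–DR5) sites, all their single-nucleotide variants and half-site ablations.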

Sequence | PBM binding z-score
TCTTGTAGATCAAGCAGGTTAAGACAGCCTGAGT | 0.279
GCATAAAGGTAATACAAGGTGAAAGTCCGATTGT | 1.05
CCTAGTTGGTCAGGAGGTCACTCACCGGATATGA | 3.4
CGAACGAGGGCATGAGTTGATAGGAAATGCCGAT | 1.13
TTACCAAGGTGAGCTGTGGTCGTTGATCCAACTC | -0.311
TCATATAGGTAAATGCTAGGTTAAAGTCCGATCT | 1.33
ATATGCAGGTTAGCTGGGGTCATTCAGACTAGGC | 6.21
CGAACTAGGTCAAGGACAATGAATCTCCGCACGC | 1.49
TCTTTTAGATCAGCAGGTTAAGAAAGCTGGCCAA | 0.691
GCTAGTTGGTTAGTAAAAGGTCACACACCGGTCG | 3.93
TGAATGAGGTCATAAGATCAGGGAACGTTGCAAA | 4.71
TCTCGGAGGACACGAAAGGCCAGAGCTCGACATC | -0.308
GGATCGAGGGCAAAGTTGATAGCATCTGTCGACG | 1.44
CCTAGCAGCCCAGGGTCACTCAAGCATTTCGCTT | 2.44
TCTAGCAGGCCAGAGGGTCACTTAAGAGGTACGG | 1.26
TCATATAGGTAATACAAGTGAAAGTCGGCATCTA | 1.24
CAGCCTAGGTCAGGGCCATTATAGGAGGAACGTT | 0.399
CAAACTAGGTCACCGGAAGGTCCAAGTCCGCATG | 3.1
GCAGACAGGTGAAACGCAGGTAAGTCAGGGTGGC | -0.562
ATCTGTAGGTAACAAGTTCAGTGAAAGAGAGGAC | 2

Sequence | PBM binding z-score
CGAACTAGGTAAGAACAGGACAGTGAAGGATGAT | -0.253
CCTGCTAGGTCATGGGCAGCTAATCTACAGTATG | 1.19
ATCTCTAGGTAAATTTCAGTGAAAGATCGATAGA | 0.297
GCGGCTAGGTCAACTGATGGTCAGCTAAAGCTCG | 1.28
GCAAATAGGTAATACAAGGTGAAAGTCCGATTGT | 0.551
CCTAGTTGGTCAAGGCCACACACGCTATAGGTAC | 0.31
TGTCAAAGTTCAAAGGTAAGGTAAGTATCCACAC | 4.95
GGAACGAGGGCAAGTTGATAGCCGAGTTTGATGG | 1.04
AGACTGAGGTTACCAAAGATCAGGGAAACGCTTG | 1.13
CCTACTGGGCCATTCAGAGGTCATTTATCATATG | 3.73
TAGCCTAGGTCATTAGGCCAGTATAGTACGCATC | 1.69
TTACTAAGGTGAAAGGTCGTTGATGCACGCCTTG | 3.59
CGAACTAGGTCATCCTGGACAGTGAATACATTGA | 2.56
CTCGAAAGCTCGGTTGAGGTGAGTATACGGATAA | -0.326
CAAACTAGGTCAAGAGGTCAACGTCCGCTTCCCG | 5.97
CGAACTAGGTCATCCAGGATAGTGAATACATTGA | 3.02
ATATGTCGGTTACATCCGGGTCATTCAGGCTATG | 3.53
GCAGACTGGTGAAACGCAGGTAACTCAGGGTGGC | -0.985
CTACCAAGGTGAACAAGATCGTTGATTACTATTC | 1.31
CCAACTAGGTCATCCAGGACAGTGAATACATTGA | 4.58
